# Records with an inconclusive call do not appear. A call without a number means that no potency is given here. Values without a mark were called inactive. Activity calls are given as the source filed them. Calls follow the shape of the dose curve; as a rule, active = well fitted cell-killing curve with a large enough effect; inconclusive = small, poorly fitted or top-dose-only effect, or effect the other way; inactive = flat fitted curve, though single readings scatter. *1 amine or outer side, *2 acyl side, *3 side chain or, on linkers, in order; H or OH if unused. Where a SMILES comes first, the peptide text is derived from it. Bridges are numbered along the chain shown (N, C = ends). [ ]: non-standard residue; d: D form. The star is where a group is joined. pTerphenylCO(4''-OnC5H11) = CCCCCOc1ccc(-c2ccc(-c3ccc(C(=O)*)cc3)cc2)cc1; Orn(4R-OH,5R-OH) = O=C([C@H](C[C@@H](O)[C@@H](O)N[*:3])N[*:1])[*:2]; hTyr(3S-OH,4S-OH) = N[C@H](C(=O)O)[C@H](O)[C@@H](O)c1ccc(O)cc1; Pro(3S-OH,4S-Me) = C[C@H]1CN[C@H](C(=O)O)[C@H]1O; Hyp = O=C(O)[C@@H]1C[C@@H](O)CN1
# How the values were obtained:
# Assay in all cases: Primary qHTS to identify gynecologic anti-cancer compounds using libraries of approved drugs and bioactive compounds (AID 1345084); also: nearly all actives have a fitted effect of over 55% in size
# Conditions in all cases: Gynecologic cancer cell panel viability, ATPlite luminescence, 48 h; series mostly up to 57.5 µM
# SKOV3 = tested on: SKOV3
# Method in brief: (§1)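 ATP-based viability (ATPlite), 1,000 cells/well, 16 h pre-incubation, 48 h compound at 37 C, 5% CO2, 15 min RT before read.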
# Tov-21-G = tested on: Tov-21-G
# Method in brief: as §1
# Tov112D = tested on: Tov112D
# Method in brief: as §1
# Potency is read from the fitted curve at half-maximal effect.
smiles,measurement,setting,value
NC(=O)N1CCC(CC(=O)N2CCC(C3c4ncc(Br)cc4CCc4cc(Cl)cc(Br)c43)CC2)CC1 (centres undefined),Potency,SKOV3,inactive
same,Potency,Tov-21-G,inactive
N#CSc1cc(SC#N)c(N)nc1N,"activity change, negative = cytotoxicity",SKOV3,-0.394% [at 11.6 µM]
same,"activity change, negative = cytotoxicity",Tov-21-G,-3.87% [at 11.6 µM]
C=CC(=O)N1CCN(C(=O)CNc2cc(-c3ccccc3Cl)c(Cl)cc2OC)CC1,Potency,SKOV3,inactive
same,Potency,Tov-21-G,inactive
same,Potency,Tov112D,inactive
"CCCCCOc1ccc(-c2ccc(-c3ccc(C(=O)N[C@H]4C[C@@H](O)[C@@H](O)NC(=O)[C@@H]5[C@@H](O)[C@@H](C)CN5C(=O)[C@H]([C@@H](C)O)NC(=O)[C@H]([C@H](O)[C@@H](O)c5ccc(O)cc5)NC(=O)[C@@H]5C[C@@H](O)CN5C(=O)[C@H]([C@@H](C)O)NC4=O)cc3)cc2)cc1 ({pTerphenylCO(4''-OnC5H11)}-[Orn(4R-OH,5R-OH)]T[Hyp][hTyr(3S-OH,4S-OH)]T[Pro(3S-OH,4S-Me)]; lactam 1-C)",Potency,SKOV3,inactive
same,Potency,Tov-21-G,inactive
same,Potency,Tov112D,inactive
Cc1ccc(C(C)C)c(O[C@@H]2O[C@H](CO)[C@@H](O)[C@H](O)[C@H]2O)c1,Potency,SKOV3,inactive
same,Potency,Tov-21-G,inactive
C[C@@H](N[C@H]1CCCC[C@@H]1NC(=O)c1ccc(Cl)cc1)c1cccc2ccccc12,Potency,SKOV3,31.6 µM (active)
same,Potency,Tov-21-G,inactive
Cc1cc2c(F)c(Oc3ncnn4cc(OCC(C)OC(=O)C(C)N)c(C)c34)ccc2[nH]1 (centres undefined),Potency,SKOV3,inactive
same,Potency,Tov-21-G,inactive
c1ccc(-c2cnn3cc(-c4ccc(OCCN5CCOCC5)cc4)cnc23)cc1,Potency,SKOV3,15.8 µM (active)
same,Potency,Tov-21-G,inactive
COc1cc(N2CCC(N3CCN(C)CC3)CC2)ccc1Nc1ncc(Cl)c(Nc2ccccc2P(C)(C)=O)n1,Potency,SKOV3,8.91 µM (active)
same,Potency,Tov-21-G,7.08 µM (active)
CCCCCCCOc1cc2c(cc1/C(C)=C/c1ccc(C(=O)O)cc1)C(C)(C)CCS2(=O)=O,Potency,SKOV3,inactive
same,Potency,Tov-21-G,inactive
same,Potency,Tov112D,inactive
COc1ccc(C(=O)Nc2c(Cl)cncc2Cl)cc1OC1CCCC1,Potency,SKOV3,inactive
same,Potency,Tov-21-G,inactive
same,Potency,Tov112D,inactive
CN(C)S(=O)(=O)c1ccc(NC(=S)N2CCC(C(O)(c3ccccc3)c3ccccc3)CC2)cc1,Potency,SKOV3,inactive
same,Potency,Tov-21-G,inactive
same,Potency,Tov112D,inactive
O=C([C@@H]1CCCN(c2ccc3[nH]c(C4(n5cc(Cl)cn5)CC4)nc3n2)C1)N1CCCC1,Potency,SKOV3,inactive
same,Potency,Tov-21-G,inactive
same,Potency,Tov112D,inactive
CC1(C)CC[C@]23CO[C@@]4(CCC5[C@@]6(C)CC[C@H](O[C@@H]7OC[C@H](O[C@@H]8O[C@H](CO)[C@@H](O)[C@H](O)[C@H]8O[C@@H]8OC[C@@H](O)[C@H](O)[C@H]8O)[C@H](O)[C@H]7O)[C@@](C)(CO)C6CC[C@@]5(C)[C@]4(C)CC2=O)[C@@H]3C1 (some centres undefined),"activity change, negative = cytotoxicity",SKOV3,-7.83% [at 11.6 µM]
same,"activity change, negative = cytotoxicity",Tov-21-G,-3.45% [at 11.6 µM]
same,"activity change, negative = cytotoxicity",Tov112D,1.26% [at 11.6 µM]
CC(C)=C1C[C@@]2(C)C(=CC1=O)CC[C@@H](OC(=O)/C(C)=C/CO)[C@@H]2C,Potency,SKOV3,11.2 µM (active)
same,Potency,Tov-21-G,inactive
same,Potency,Tov112D,inactive
O=C(CSc1nc2ccccc2c(=O)n1-c1ccccc1)Nc1ccc2c(c1)CCC2,Potency,SKOV3,inactive
same,Potency,Tov-21-G,inactive
same,Potency,Tov112D,inactive
Cc1onc(-c2ccccc2)c1C(=O)N1CCN(c2ccc([N+](=O)[O-])cc2Cl)CC1,Potency,SKOV3,inactive
same,Potency,Tov-21-G,inactive
same,Potency,Tov112D,inactive
CCNC(=O)N1CCCN(c2ccc(C(=O)NCCc3ccc(Cl)cc3Cl)cc2NC(=O)c2cccc(Cl)c2)CC1,Potency,SKOV3,1 µM (active)
same,Potency,Tov-21-G,inactive
same,Potency,Tov112D,inactive
COCC(=O)NC/C=C/c1ccc2ncnc(Nc3ccc(Oc4ccc(C)nc4)c(C)c3)c2c1,Potency,SKOV3,31.6 µM (active)
same,Potency,Tov-21-G,inactive
same,Potency,Tov112D,inactive
COC1C(OC(=O)/C=C/C=C/C=C/C=C/C(=O)O)CCC2(CO2)C1C1(C)OC1CC=C(C)C (centres undefined),Potency,SKOV3,inactive
same,Potency,Tov-21-G,inactive
same,Potency,Tov112D,inactive
C[C@H]1CC[C@@]2(OC1)O[C@H]1CC3[C@@H]4CC[C@@H]5C[C@@H](O[C@@H]6O[C@H](CO)[C@@H](O[C@@H]7O[C@H](CO[C@@H]8OC[C@@H](O)[C@H](O)[C@H]8O)[C@@H](O[C@@H]8O[C@H](CO)[C@H](O)[C@H](O)[C@H]8O)[C@H](O)[C@H]7O)[C@H](O)[C@H]6O)CC[C@]5(C)C4CC[C@]3(C)[C@H]1[C@@H]2C (some centres undefined),"activity change, negative = cytotoxicity",SKOV3,11% [at 11.6 µM]
same,"activity change, negative = cytotoxicity",Tov-21-G,-1.12% [at 11.6 µM]
same,"activity change, negative = cytotoxicity",Tov112D,3.54% [at 11.6 µM]
CCCN(CCc1ccsc1)C1CCc2c(O)cccc2C1 (centres undefined),Potency,SKOV3,inactive
same,Potency,Tov-21-G,inactive
same,Potency,Tov112D,inactive
